High-throughput results from PubChem.
S2 tox = Viability Counterscreen for Primary qHTS for Inhibitors of ATXN expression; S2 cells (HEK-293 line with an ATXN2-luciferase reporter) viability, CellTiter-Fluor protease fluorescence, 24 h; Potency, µM (top dose mostly 56.7 µM), hits mostly cytotoxic; 400,000 tested, 0.49% active; AID 651635, 2014; also: potency is read from the fitted curve at half-maximal effect; nearly all actives have a fitted effect of over 40% in size
Integrin act MD = qHTS for Activators of Integrin-Mediated Alleviation for Muscular Dystrophy | alpha7betagal myoblasts, beta-gal FDG fluorescence, 48 h | Potency, µM (titrated, usually from 38.3 µM), without a hit: at the highest dose activation, usual class: activators | AID 624291, 2012 | 350,000 tested, 0.064% active;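 also: potency is read from the fitted curve at half-maximal effect; 100% = response of the positive control SU9516; nearly all actives have a fitted effect of over 60% in size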
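Alpha7betagal+/- myoblasts (passage 13) were plated 16-24 hr, then exposed to compounds (1:260 dilution of DMSO stock) for 48 hours at 37C. After MPER lysis, β-galactosidase reporter activity was read as FDG fluorescence (ex 480/em 540) after 30 minutes.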
ATXN2 expr inh = Primary qHTS for Inhibitors of ATXN expression | HEK-293 ATXN2-luciferase reporter, luminescence, 24 h | Potency, µM (series often up to 57 µM), for inactives: at the highest dose activity change, negative = inhibition, most hits filed as inhibitors | 360,000 tested, 0.72% active; also: potency is read from the fitted curve at half-maximal effect; % is scaled to controls: 0 for no effect and ±100 for the full control effect; nearly all actives have a fitted effect of over 55% in size
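ATXN2-luciferase reporter cells (luciferase flanked by upstream and downstream ATXN2 gene portions) were treated 24 h at 37 °C with compounds at up to 57 uM. SteadyGlo luminescence gave expression; GF-AFC fluorescence gave viability.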
DRD3 agonist = qHTS of D3 Dopamine Receptor Agonist: qHTS. max activation, %. D3R DiscoveRx beta-arrestin cells, luminescence, 90 min. 410,000 tested, 0.58% active. D(3) dopamine receptor (Homo sapiens), P35462. AID 652048, 2013; in the data active = max activation above about 30%; also: 0% is about no effect
Target sequence (P35462 whole entry, looked up): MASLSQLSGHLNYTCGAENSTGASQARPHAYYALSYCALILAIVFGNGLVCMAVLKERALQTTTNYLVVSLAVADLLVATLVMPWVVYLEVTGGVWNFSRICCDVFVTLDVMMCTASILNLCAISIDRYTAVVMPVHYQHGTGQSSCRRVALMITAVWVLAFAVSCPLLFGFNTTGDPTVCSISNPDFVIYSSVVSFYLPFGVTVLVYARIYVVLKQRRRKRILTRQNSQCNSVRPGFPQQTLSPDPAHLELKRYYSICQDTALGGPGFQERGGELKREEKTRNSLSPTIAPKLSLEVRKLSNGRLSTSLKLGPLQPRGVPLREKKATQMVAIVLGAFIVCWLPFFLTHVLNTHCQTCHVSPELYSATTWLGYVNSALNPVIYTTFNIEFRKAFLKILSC
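Agonist-mode cell screen: cells plated at 1500/well and incubated overnight at 37 °C, then exposed to library compounds for 90 min at 37 °C. Detection reagent was added for 30–60 min at room temperature, and luminescence was read.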
IL-1B inflam inh = qHTS for Inhibitors of Inflammasome Signaling: IL-1-beta AlphaLISA Primary Screen | THP-1 LPS/ATP IL-1B secretion, AlphaLISA, 16 h; stronger effect = lower value | 360,000 tested, 4.7% active | activity change, % at 57.5 µM; in the data active = activity change below about -50%; inconclusive = mostly about -30% to -49%; also: % is scaled to controls: 0 for no effect and ±100 for the full control effect
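THP-1 cells pretreated 1 hr with compounds (up to 57.5 uM final), then stimulated with LPS (250 ng/mL final) plus ATP (1.25 mM final); secreted IL-1B measured by AlphaLISA after 16 hr, decreased signal indicating inhibition.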
D3 antag = qHTS of D3 Dopamine Receptor Antagonist: qHTS | D(3) dopamine receptor (Homo sapiens), P35462 | D3R cells, DiscoveRx beta-arrestin luminescence, antagonist mode; stronger effect = lower value | max response, negative = inhibition, % | 360,000 tested, 2.5% active | AID 652054, 2013; in the data active = max response below about -50%; inconclusive = no clear call, values can overlap the other calls; also: % is scaled to controls: 0 for no effect and ±100 for the full control effect
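Cells expressing the human receptor were seeded at 1500 cells/well, incubated overnight at 37 degrees C in 5% CO2, then exposed to library compounds with dopamine controls for 90 minutes at 37 degrees C before luminescent detection.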
* marks the source's active call; other numbers are inactive results; i = inactive; ? = inconclusive; / = no result shown. A selection: hits, their analogues and other compounds. The true share with any hit is near 7%. Unless noted, calls follow the shape of the dose curve; as a rule, active = well fitted curve in the direction sought with a large enough effect; inconclusive = small, poorly fitted or top-dose-only effect, or another doubt; inactive = no such curve, though single readings can be large; an effect the other way counts as inactive or inconclusive.

SMILES	S2 tox	Integrin act MD	ATXN2 expr inh	DRD3 agonist	IL-1B inflam inh	D3 antag
Cc1cccc(-c2onc3ccc(C(=O)/C=C/N(C)C)cc23)c1	?	?	/	-10	-8	9
CS(=O)(=O)N1CCc2cc(-c3csc(NCC4CCCO4)n3)ccc21 (stereo not given)	i	1%	28%	-6	-68*	8
Cc1cc(C)cc(N2C(N)=NC(N)=NC2c2ccccc2F)c1 (stereo not given)	i	-39%	-8%	-4	-28	5
CCOc1ccc(CN(C)C(=O)[C@H](Cc2ccccc2)NC(=O)OCc2ccccc2)cc1OC	i	-18%	-23%	3	-77*	24
COc1ccc(/C=C(\C#N)C(=O)N2CCOCC2)cc1Br	?	-6%	-6%	0	-68*	-8
CC(=O)N1c2ccc(S(=O)(=O)N(C)CC(=O)NCc3ccccc3)cc2CC1C (stereo not given)	i	-26%	8%	2	14	-9
CCc1c(C(=O)N2CCN(c3ccccc3F)CC2)[nH]c(C)c1C(C)=O	i	-14%	-25%	-1	18	-1
Cc1nn(CC(=O)NCCc2ccccc2)c(=O)c2nn(-c3ccccc3)c(C)c12	/	/	/	-22	/	/
COc1ccccc1C1C(C(N)=O)=C(C)Nc2nc(SCc3ccccc3F)nn21 (stereo not given)	?	/	-38%	-5	/	/
Cc1ccc(C(C)C)c(OCc2ccc(C(=O)N/N=C/c3ccc(O)cc3O)cc2)c1	?	-5%	10µM*	16	51	1
CN(C)CCCn1c(NC(=O)C2CCCCC2)nc2ccccc21	i	18%	6%	-22	-4	-52*
CCn1nnnc1NCc1ccc(OCc2ccc(F)cc2Cl)c(OC)c1	i	-15%	-20%	2	-58*	0
COc1cccc(-c2noc(CCCC(=O)NC3CCCC3)n2)c1	i	0%	-17%	8	0	20
CC(C)(C)NC(=O)c1ccc(Sc2ccccc2)c([N+](=O)[O-])c1	i	0%	0%	-4	5	-50*
CCC(=O)N/C(N)=N/c1nc(C)c2cc(OC)ccc2n1	?	-21%	-29%	17	-66*	14
CCC(=O)OCOc1ccc(/C=C2/CCC(CN(C)C)C2=O)cc1 (stereo not given)	?	-59%	?	-10	-1	-87*
COc1ccccc1/C=C/C(=O)NCCC1=CCCCC1	i	14%	/	-13	-50*	?
Cc1ncoc1C(=O)Nc1ccccc1C(N)=O	?	5%	-16%	4	25	-100*
O=S(=O)(c1ccc(F)cc1)c1snnc1-c1ccccc1	?	-68%	14µM*	8	-100*	-18
CC(=O)N1c2ccccc2C(=O)C1N1CCN(c2ccc(Cl)cc2)CC1 (stereo not given)	/	/	/	1	/	/
O=C(Nc1cccc(-c2nnc(-c3ccco3)o2)c1)c1ccccc1	i	12%	-16%	0	-78*	36
O=C(OCc1ccco1)c1cccnc1	i	-48%	8%	10	12	9
Cc1nn(-c2ccc(Cl)cc2)c(Cl)c1/C=C(\C#N)C(N)=O	i	-50%	4%	10	-6	12
CCOc1ccc2nc(N3CCCC(C(=O)NCCCOC)C3)sc2c1 (stereo not given)	/	/	/	9	/	/
COc1ccc(C(=O)N/C(=C\c2ccccc2)C(=O)NCCCn2ccnc2)cc1	?	-71%	-6%	-4	-8	13
